# Experimental data published in PubChem BioAssay AID1851 (National Center for Advancing Translational Sciences (NCATS), 2009).
# “And” between values parts separate entries of the source, which are not always exact repeats. Equal values may be shown once. In all, about 16,000 compounds went through this assay and about 5,800 (36%) were called active. Not shown: some 23% with an inconclusive outcome. Calls follow the shape of the dose curve; as a rule, active = well fitted curve in the direction sought with a large enough effect; inconclusive = small, poorly fitted or top-dose-only effect, or effect the other way; inactive = no such curve, though single readings can be large or run the other way. This is one part of the list. A structure can be active in one record and inactive in another.
# Target: Cytochrome P450 2C19 (Homo sapiens) (UniProt P33261)
# Experiment: Cytochrome panel assay with activity outcomes
# Conditions: recombinant CYP, pro-luciferin dealkylation, luminescence, p450-cyp2c19; series mostly up to 57.1 µM; activity, negative = inhibition: at the top concentration
# Experimental: The P450 gene superfamily is involved in the metabolism and clearance of xenobiotics. This assay used various human CYP P450 isozymes to measure the dealkylation of various pro-luciferin substrates to luciferin. The luciferin is then measured by luminescence after the addition of a luciferase detection reagent. Pro-luciferin substrate concentration in the assay was equal to its KM for its CYP P450 isozyme. Inhibitors and some substrates limit the production of luciferin, and decrease measured luminescence.
# NCGC Assay Protocol Summary:
# 1, Reagent, 2 uL, Isozyme and Pro-Luciferin
# 2, Library compounds, 23 nl, 40 uM to 0.24 nM dilution series
# 3, Controls, 23 nl, Isozyme specific inhibitor
# 4, Reagent, 2 uL, NADPH regeneration solution
# 5, Incubation time, 60 min, Isozyme specific temperature
# 6, Reagent, 4ul, Detection reagent
# 7, Incubation time, 20 min, Isozyme specific temperature
# 8, Detection, 1 sec, ViewLux luminescent read
# The luciferase-based P450-GloTM Screening Systems were obtained from Promega (Madison, WI) for CYP 1A2 (V9770), CYP 2C9 (V9790), CYP2 C19 (V9880), CYP 2D6 (V9890), and CYP 3A4 Luciferin-PPXE (V9910) and were adapted for 1,536-well microplates and an automated protocol. The control compounds furafylline for 1A2 (F124), sulfaphenazole for CYP 2C9 (S0758), ketoconazole for CYP 2C19 (K1003), quinidine for 2D6 (Q3625), and ketoconazole for 3A4 (K1003) were purchased from Sigma Aldrich (St. Louis, MO). Recombinant P450 enzymes were obtained from baculovirus constructs expressed in insect cells (BD/Gentest).
# Medium-binding white solid Kalypsys plates used. Mixtures kept on ice. 1A2: 10 nM 1A2, 100 uM Luc-ME, 100 mM KPO4; 2C9: 10 nM 2C9, 100 uM Luc-H, 25 mM KPO4; 2C19: 5 nM 2C19, 10 uM Luc-H EGE, 50 mM KPO4; 2D6: 5 nM 2D6, 30 uM Luc-ME EGE, 100 mM KPO4; 3A4: 10 nM, 25 uM Luc-PPXE. All amounts are reflected in their final concentration, working concentration is 2x.
# NADPH regeneration solution: 1.3 mM NADP+, 3.3 mM glucose-6-phosphate, 3.3 mM MgCl2, 0.4 U/mL glucose-6-phosphate dehydrogenase for all isozymes, 200 mM KPO4 for 3A4. Mixture prepared at RT but kept on ice during automated run.
# RT incubation in auxilliary plate hotel for 1A2, 2D6, and 3A4; 37C for 2C9 and 2C19.
# Keywords: P450, CYP1A2, CYP2C19, CYP2C9, CYP2D6, CYP3A4, Luciferase, MLSMR, MLSCN, NIH Roadmap, qHTS, NCGC
# % is scaled to controls: 0 for no effect and ±100 for the full control effect.
# Sequence of Cytochrome P450 2C19 (Homo sapiens) (P33261 whole entry, looked up): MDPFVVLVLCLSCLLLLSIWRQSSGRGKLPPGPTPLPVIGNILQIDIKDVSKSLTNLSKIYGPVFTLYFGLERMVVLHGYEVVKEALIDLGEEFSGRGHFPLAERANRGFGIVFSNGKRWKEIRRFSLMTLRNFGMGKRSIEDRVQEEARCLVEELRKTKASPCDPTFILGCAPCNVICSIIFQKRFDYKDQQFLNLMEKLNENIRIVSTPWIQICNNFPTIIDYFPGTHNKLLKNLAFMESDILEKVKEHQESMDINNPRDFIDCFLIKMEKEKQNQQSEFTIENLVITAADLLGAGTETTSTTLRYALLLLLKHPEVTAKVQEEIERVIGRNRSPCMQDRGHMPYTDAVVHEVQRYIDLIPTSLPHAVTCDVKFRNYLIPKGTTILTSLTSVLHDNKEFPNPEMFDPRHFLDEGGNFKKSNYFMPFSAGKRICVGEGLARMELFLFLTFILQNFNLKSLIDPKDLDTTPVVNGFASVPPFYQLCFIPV
Compound,AC50,"activity, negative = inhibition"
C[N+]1(C)C2CC[C@H]1CC(OC(=O)[C@@H](CO)c1ccccc1)C2 (stereo partly specified),–,14.6% [at 11.4 µM] (inactive)
O=C(Oc1ccccc1)N1CCC[C@@]2(CCN(C(c3ccccc3)c3ccccc3)C2)C1,–,-38.5% (inactive)
COc1cc2c(cc1O)C[C@H]1c3c(cc(O)c(OC)c3-2)CCN1C,–,-10.6% [at 25.6 µM] (inactive)
NC1=Nc2ccccc2Oc2ccccc21,–,-23.9% (inactive)
Cc1c2cc[n+](CCN3CCCCC3)cc2c(C)c2c1[nH]c1ccc(O)cc12,–,17.2% [at 11.4 µM] (inactive)
[N-]=[N+]=NCC(=O)c1c[nH]c(=O)[nH]c1=O,–,30.9% [at 11.4 µM] (inactive)
CCCN(CCC)C(=O)Cc1c(-c2ccc(Cl)cc2)nc2c(Cl)cc(Cl)cn12,–,16.9% (inactive)
CC(=O)O[C@@H]1CN2CCC1CC2,–,-13.1% (inactive)
O=C1Nc2ccc(I)cc2/C1=C/c1cc(Br)c(O)c(Br)c1,–,-34.5% (inactive)
CC(C)=C[C@H]1[C@@H](C(=O)OCc2cc3c(cc2Cl)OCO3)C1(C)C,1.58 µM (active),–
C/C=C1\C[C@H](C)[C@@](O)(CO)C(=O)OCC2=CCN3CC[C@@H](OC1=O)[C@@H]23,–,-42% [at 25.6 µM] (inactive)
O=C(O)Cc1cccnc1C(=O)O,–,-6.16% (inactive)
Cc1nnc2ccc(-c3cccc(C(F)(F)F)c3)nn12,–,36.3% (inactive)
CCCCn1c(O)c(C(CC)=Nc2ccc(OC)cc2OC)c(=O)[nH]c1=O,15.8 µM (active),–
N[C@@H]1C=CC=C(C(=O)O)C1,–,26.3% (inactive)
CN(C)Cc1c[nH]c2ccccc12,inactive,–
CCCn1c(=O)c2[nH]c(C3CCCC3)nc2n(CCCOC(=O)c2ccc(S(=O)(=O)F)cc2)c1=O,–,4.89% (inactive)
O=C(Nc1cccc(F)c1)N1CC2(CCNCC2)C1,–,-10.4% (inactive)
CC(=O)[C@]1(O)CC[C@@H]2[C@H]3C[C@@H](C)C4=CC(=O)CC[C@@]4(C)[C@H]3[C@@H](O)C[C@]21C,–,-31.5% [at 11.4 µM] (inactive)
CC1=C2C(=O)[C@@H]3[C@@H](CC=C4C[C@@H](O)CC[C@@]43C)[C@H]2CC[C@@]12O[C@H]1C[C@H](C)CN[C@H]1[C@@H]2C,–,15.9% [at 11.4 µM] (inactive)
C/C(=C\c1ccc(N(C)C)cc1)[N+](=O)[O-],14.1 µM (active),–
CN1CCc2cccc(Cl)c2CC1,–,25.1% (inactive)
Cc1ccc(OP(=O)(Oc2ccc(C)cc2)N2C=Cc3ccccc3[C@H]2C#N)cc1,2.51 µM (active),–

Compound,AC50,"activity, negative = inhibition"
COC1(CS(=O)c2ccccc2)CCN(CCc2c[nH]c3ccc(F)cc23)CC1 (stereo unspecified),–,-32.7% (inactive)
Cc1c2ccncc2c(C)c2c1[nH]c1ccccc12,3.16 µM (active),–
NC(N)=Nc1ccc2[nH]c3c(c2c1)C[C@]1(O)[C@@H]2Cc4ccc(O)c5c4[C@]1(CCN2CC1CC1)[C@@H]3O5,–,-20.9% (inactive)
O=C1C2CCN(CC2)C1(CO)CO,0.631 µM (active),-4.59% [at 11.4 µM] (inactive)
CC12CN3CC(C)(CN(C1)C31CCSCC1)C2=O,–,-1.25% (inactive)
CNC(=O)OCC[N+](C)(C)C,–,20.4% (inactive)
CC(C)CN1CCCC2(CCN(C(=O)c3ccncc3)CC2)C1,inactive,–
CCCCc1nc2ccccc2c(=O)n1-c1ccccc1[N+](=O)[O-],14.1 µM (active),–
FC(F)(F)c1nc2ccc(SSc3ccc4nc(C(F)(F)F)[nH]c4c3)cc2[nH]1,5.01 µM (active),–
O=C(Cc1ccc(Cl)c(Cl)c1)N1CCCC[C@H]1CN1CCCC1,inactive and 6.31 µM (active),–
CC1=CC(=O)C2=C(C)C[C@@H](O)[C@@H]3[C@@H](OC(=O)[C@H]3C)[C@H]12,–,-9.8% [at 25.6 µM] (inactive)
C=CCN1CC[C@]23c4c5ccc(O)c4O[C@@H]2/C(=N/NC(=O)c2ccccc2)CC[C@@]3(O)[C@H]1C5,–,-19.2% (inactive)
CC[C@H]1CN2CCc3cc(OC)c(OC)cc3[C@H]2C[C@@H]1C[C@H]1NCCc2c1[nH]c1ccc(O)cc21,–,34.7% [at 11.4 µM] (inactive)
CN1CCN(c2ccc([N+](=O)[O-])c(N/N=C3\CN4CCC3CC4)c2)CC1,7.08 µM (active),–
COc1cc(-c2ccc(=O)[nH]n2)ccc1OC(F)F,15.8 µM (active),–
C=C(CC1(C(C)NP(=O)(c2ccccc2)c2ccccc2)CC1)c1ccccc1 (stereo unspecified),10 µM (active),–
COC[C@H]1OC(=O)c2coc3c2[C@@]1(C)C1=C(C3=O)[C@H]2CCC(=O)[C@@]2(C)C[C@H]1OC(C)=O,–,-4.95% (inactive)
O=C(O)Cc1cnc[nH]1,–,0.662% (inactive)
N[C@H](Cc1ccc(N(CCCl)CCCl)cc1)C(=O)O,–,12.3% (inactive)
O=c1cc(-c2ccc(O)cc2)oc2c([C@H]3O[C@@H](CO)[C@@H](O)[C@@H](O)[C@@H]3O)c(O)cc(O)c12,–,7.98% [at 25.6 µM] (inactive)
Cc1ccc2c(c1)N(CCC(=O)N1CCC3(CC1)OCCO3)C(=O)C(C)O2 (stereo unspecified),0.708 µM (active),–
CCCN(CCC)[C@H]1CCc2c(F)ccc(O)c2C1,inactive,–
